# Measured values: publication PMC4336329 (PLoS ONE, 2015)
# In all, about 310,000 compounds went through this assay and about 14,000 (4.5%) showed an effect of 50% or more. The effect is printed as a negative number. The sample holds strong results, similar compounds and a random draw of the others, so the mix is not that of the screen.
# Target: human ether-à-go-go-related gene (hERG) potassium channel (human, UniProt Q12809)
# Experiment: primary screen, population patch clamp on CHO cells stably expressing hERG; higher = less effect of the substance
# 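Note: peak tail current of the secondary pulse compared with the same well before compound.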
# Chain of human ether-à-go-go-related gene (hERG) potassium channel (Q12809 whole entry, looked up): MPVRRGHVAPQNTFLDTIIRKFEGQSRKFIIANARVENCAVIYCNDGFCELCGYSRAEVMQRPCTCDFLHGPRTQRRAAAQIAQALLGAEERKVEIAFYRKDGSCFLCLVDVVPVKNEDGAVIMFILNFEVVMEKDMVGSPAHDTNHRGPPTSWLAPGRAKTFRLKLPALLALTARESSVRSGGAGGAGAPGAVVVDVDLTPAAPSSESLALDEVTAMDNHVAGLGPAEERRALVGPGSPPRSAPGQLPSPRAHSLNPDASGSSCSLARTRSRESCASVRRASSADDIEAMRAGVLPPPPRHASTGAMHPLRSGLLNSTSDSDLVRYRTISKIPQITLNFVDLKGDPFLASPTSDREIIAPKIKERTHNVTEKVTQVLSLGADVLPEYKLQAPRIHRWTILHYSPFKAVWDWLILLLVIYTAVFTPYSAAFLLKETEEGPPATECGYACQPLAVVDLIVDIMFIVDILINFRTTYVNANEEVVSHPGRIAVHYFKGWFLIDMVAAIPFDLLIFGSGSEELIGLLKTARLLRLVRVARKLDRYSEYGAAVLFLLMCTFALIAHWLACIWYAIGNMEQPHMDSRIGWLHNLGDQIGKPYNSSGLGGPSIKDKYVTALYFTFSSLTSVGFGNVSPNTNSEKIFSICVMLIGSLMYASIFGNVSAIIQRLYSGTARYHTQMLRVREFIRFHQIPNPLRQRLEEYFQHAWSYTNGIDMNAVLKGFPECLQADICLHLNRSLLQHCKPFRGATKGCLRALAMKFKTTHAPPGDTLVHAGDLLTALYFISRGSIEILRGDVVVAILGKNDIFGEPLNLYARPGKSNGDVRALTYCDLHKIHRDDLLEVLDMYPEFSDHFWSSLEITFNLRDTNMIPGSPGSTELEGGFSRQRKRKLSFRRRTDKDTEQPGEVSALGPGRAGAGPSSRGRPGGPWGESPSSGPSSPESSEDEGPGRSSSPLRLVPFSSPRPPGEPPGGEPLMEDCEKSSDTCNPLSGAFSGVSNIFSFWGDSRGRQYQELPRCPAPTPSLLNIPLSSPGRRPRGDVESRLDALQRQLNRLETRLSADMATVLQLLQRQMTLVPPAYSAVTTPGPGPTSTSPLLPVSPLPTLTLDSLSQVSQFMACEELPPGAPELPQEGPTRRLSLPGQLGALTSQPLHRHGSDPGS
row,Compound,"hERG current change (%, negative = inhibition) at 10uM [%]"
1,Cn1cc(C(O)CN2CCCCC2)c2ccccc21 (centres unmarked),9.26
2,O=C(NCc1cccs1)c1nc2c(nnn2Cc2ccccc2Cl)c(=O)[nH]1,5.42
3,O=C(CN1C(=O)NC2(CCCc3ccccc32)C1=O)c1ccc(F)cc1 (centres unmarked),-17
4,CCOc1ccc(NC(=O)CNC(=O)c2ccc([N+](=O)[O-])cc2)cc1,-7.46
5,CSc1ccccc1C(=O)NCC1CCCO1 (centres unmarked),-11.8
6,Cc1ccc(/C=N/NC(=O)NN(C)c2ncc(C(F)(F)F)cc2Cl)cc1,-3.09
7,Cc1ccc(NC(=O)c2c3c(nc4ccccc24)CCC3)cc1,2.86
8,CCOC(=O)N1CCN(C(=O)c2sc3nc(-c4ccc(F)cc4)cn3c2C)CC1,-62.1
9,CCCN(C(=O)c1cn(-c2ccccc2)nc1-c1ccc(OC)cc1)C1CCS(=O)(=O)C1 (centres unmarked),-22.8
10,COc1ccc2[nH]c(C(=O)NCc3ccccc3)c(C)c2c1.Cl,7.03
11,Cc1ccc(NC(=O)c2oc3ccc(S(=O)(=O)N4CCOCC4)cc3c2C)c(C)c1,5.03
12,C=CCn1c(SCC(=O)Nc2cc(C)nn2-c2ccccc2)nnc1C1CCCCC1,-14.1
13,CCCCCCS(=O)[C@H]1CS(=O)(=O)C[C@@H]1S(=O)CCCCCC (some centres unmarked),-66.7
14,O=C(CSc1nc2[nH]ncc2c(=O)[nH]1)Nc1cccc(Cl)c1,4.2
15,CN(C)C(=O)/C(=C/c1cn(-c2ccccc2)nc1-c1cccc([N+](=O)[O-])c1)NC(=O)c1ccccc1,-29.1
16,CC(=O)c1cccc(CN2CCCC(CCC(=O)NCc3ccc(C)o3)C2)c1 (centres unmarked),-16.2
17,CCOC(=O)c1cc2[nH]c3ccccc3c2[n+](-c2ccc([N+](=O)[O-])cc2)c1N.O=C([O-])C(F)(F)F,-58.4
18,CC1CCN(CCCCOc2ccc(Br)cc2)CC1,-69.4
19,C=CCn1c(SCCN2CCOCC2)nc2c1c(=O)[nH]c(=O)n2C,8.38
20,COc1cnc(-c2ccccn2)nc1N(C)C,-1.39
21,Cc1cccc(OCC(=O)N/N=C\c2cc3c(cc2[N+](=O)[O-])OCO3)c1C,-7.82
22,Cc1ccc(/C=C(\NC(=O)c2ccccc2)C(=O)NCCN2CCOCC2)o1,-3.91
23,COc1ccc(CCN(C)C(=O)CCCN2C(=O)c3cccc4cccc(c34)C2=O)cc1OC,-35.5

row,Compound,"hERG current change (%, negative = inhibition) at 10uM [%]"
1,CCc1ccc(N(C(=O)Cc2cccs2)C(C(=O)NC2CCCCC2)c2cn(C)nc2C)cc1 (centres unmarked),-21.4
2,Cc1nc(SCC(=O)Nc2c(C)nn(C)c2C)c2cnn(-c3ccccc3)c2n1,14
3,O=C(COc1ccc2ccccc2c1)N1CCN(c2ccccc2)CC1,11.7
4,CN(CCNC(=O)c1cn(C)c2ccc(S(=O)(=O)N(C)C)cc2c1=O)CCc1ccccc1,-27.1
5,Cc1ccc(S(=O)(=O)N2CCCOC2CNC(=O)C(=O)NCc2ccc3c(c2)OCO3)cc1 (centres unmarked),-13.4
6,O=C(Nc1ccnn1C1CCN(Cc2ccn[nH]2)CC1)c1ccccc1,-18.2
7,COc1ccccc1NC(=O)/C(=C\c1cccnc1)NC(=O)c1ccc(C)cc1,-71.9
8,Cc1ccc2occ(/C=N/NC(=O)[C@@H](N)Cc3ccccc3)c(=O)c2c1.Cl,-22.5
9,O=C(CN(C(=O)c1csnn1)c1cccc2c1CCCC2)NCc1ccc(F)cc1,-57.7
10,CCCNC(=O)c1nc2ncc(Br)cn2n1,-31.1
11,C#CC[N+](C)(C)CC#Cc1ccc(C)cc1.[Br-],6.33
12,C[C@H](NC(=O)c1cc2c([nH]c3ccccc32)c(-c2ccccc2)n1)C(=O)O,11.8
13,O=C(CN1CCN(c2ccc(Cl)cc2)CC1)NCc1ccccc1,-51.3
14,Cc1ccc(S(=O)(=O)C2(C(=O)N3CCCCC3C)CC2)cc1 (centres unmarked),1.58
15,COc1ccc(C(=O)N2CCCC2)cc1S(=O)(=O)N1CCOCC1,-1.7
16,CCOc1ccc2nc(N3CCCC(C(=O)NCCCN4CC(C)CC(C)C4)C3)sc2c1 (centres unmarked),-48.8
17,CC(C)OC(=O)CSc1nnc(CNc2ccc(Cl)cc2)n1Cc1ccccc1,-33
18,COc1cc(OC)cc(C(=O)Nc2ncn[nH]2)c1,7.31
19,O=C(CCc1nc2ccccc2[nH]1)N1CCN(C(=O)c2ccco2)CC1,6.93
20,COc1ccc(CCN(C(=O)c2cccc(F)c2)C2CC(=O)N(c3ccccc3)C2=O)cc1 (centres unmarked),-38.5
21,O=C(Cc1ccc([N+](=O)[O-])cc1)c1ccc(O)cc1O,-40.4
22,O=C(OC(c1ccccc1)c1nccc2ccccc12)c1cccc([N+](=O)[O-])c1 (centres unmarked),8.01
23,c1cncc(-c2ccnc3ncnn23)c1,-4.79

row,Compound,"hERG current change (%, negative = inhibition) at 10uM [%]"
1,CC(C)(C)CC(C)(C)NCC(=O)Nc1c2c(nc3ccccc13)CCC2.O=C(O)C(=O)O,-3.35
2,Cc1ccc(N(Cc2ccccc2)C(=O)c2ccc(C)c(S(=O)(=O)N3CCOCC3)c2)cc1,-18
3,Cc1cccn2c(=O)c(/C=C(\C#N)S(=O)(=O)c3ccccc3)c(N3CCC(C(N)=O)CC3)nc12,-75.4
4,[N-]=[N+]=NC[C@H](Cc1ccccc1)N1CCN(Cc2ccccc2)CCC1=O,3.9
5,COc1ccccc1-c1noc(Cn2cc(S(=O)(=O)N3CCCC3)ccc2=O)n1,-3.72
6,CCC(C)[C@H](N)c1nnc(SCC(=O)Nc2cccc(Cl)c2)o1.Cl (some centres unmarked),-15.6
7,Cc1cc(/C=N/NC(N)=O)c(C)n1-c1ccc(F)cc1,-2.06
8,O=C(c1ccc(Cl)cc1)C1CCCN(C(=O)/C=C/c2ccccn2)C1 (centres unmarked),-51.9
9,Cc1ccc(N(Cc2ccccc2)C(=O)c2cc(S(=O)(=O)N3CCOCC3)ccc2C)cc1,-27.4
10,Cc1c(C(=O)NCC2CCCO2)sc2nc(-c3ccc(F)cc3)cn12 (centres unmarked),-29.7
11,Cl.O=C(O)CCCCCNc1nc(-c2ccccc2)nc2ccccc12,3.35
12,CC(C)Cc1cc(CN2CCCC(CO)(Cc3cccc(Cl)c3)C2)[nH]n1 (centres unmarked),-52.5
13,Cc1ccc(C)c(COC(=O)c2cc([N+](=O)[O-])ccc2N2CCOCC2)c1,5.73
14,O=C(O)CCCNC(=O)/C=C/c1ccco1,12.5
15,O=C(c1ccc2c(c1)OCO2)C1CCCN(Cc2ccc3nsnc3c2)C1 (centres unmarked),-71.4
16,COc1ccc(-c2coc3c(CN4CCCCC4)c(O)c(CN4CCCCC4)c(O)c3c2=O)cc1,-79.2
17,Cc1cccc(C(=O)N2CCN(c3ccc([N+](=O)[O-])c(NCc4ccco4)c3)CC2)c1,-34
18,CN(C)C(=S)Nc1cccc(C(F)(F)F)c1,5.67
19,Cn1c(CN2CCN(C(=O)c3ccco3)CC2)nc2cc([N+](=O)[O-])ccc21,-60
20,CN(Cc1ccccc1Br)C(=O)CN1C(=O)NC2(CCCCCC2)C1=O,-11.1
21,CC(C)=CC(=O)O[C@H]1[C@@H]2[C@H](C)C(=O)O[C@@H]2C[C@@H](C)[C@@H]2[C@@H](O)CC(=O)[C@]21C,22.4
22,COC(=O)c1ccc(CC(=O)c2c(C)cc(O)cc2O)o1,0.801
23,O=[N+]([O-])c1cccc(Nc2c3ccccc3nc3ccccc23)c1,-11.5

row,Compound,"hERG current change (%, negative = inhibition) at 10uM [%]"
1,O=C(CN1CCN(S(=O)(=O)c2ccccc2)CC1)Nc1ccc([N+](=O)[O-])cc1,-73.4
2,COc1ccc(C(=O)N(C)C2CCCN(Cc3ccccc3F)C2)cc1OC (centres unmarked),11.1
3,O=C(Nc1ccc(-c2cn3ccccc3n2)cc1)c1ccco1,-11.4
4,COc1cccc(N2CCN(C(=O)c3oc4ccccc4c3NC(=O)Cc3ccc(OC)c(OC)c3)CC2)c1,-14.1
5,CCN(CC)C(=O)c1cccc(C)c1,0.757
6,CCN[C@H]1CN(CCCOC)S(=O)(=O)c2sc(S(N)(=O)=O)cc21,2.51
7,CCCN(CCC)CCNC(=O)c1cc2c(C)nc3ccccc3c2o1,-29.7
8,CC(C)(Oc1ccc(Cl)cc1)C(=O)NC1CC1,1.41
9,O=C(O)c1ccccc1C(=O)NCC(O)COc1ccc(Cl)cc1 (centres unmarked),2.34
10,O=C(CN(Cc1ccco1)C(=O)c1ccccc1F)Nc1ccccc1C(F)(F)F,2.3
11,COc1ccccc1Oc1ccccc1[N+](=O)[O-],5.95
12,CCS(=O)(=O)N1CCC(C(=O)NCCN2CCN(Cc3ccccc3)CC2)CC1,2.07
13,CC1CCCN(CCCOc2ccc(Br)cc2Cl)C1.O=C(O)C(=O)O (centres unmarked),-78.4
14,CC(CN1CCCCC1)C(=O)NNC(=O)C12CC3CC(CC(C3)C1)C2 (centres unmarked),3.74
15,CCCn1c(CC)nc([N+](=O)[O-])c1Sc1ccc(C)cc1,-0.08
16,CCc1ccc(-c2cc(C(=O)NCCCn3ccnc3)c3ccccc3n2)s1,-73.6
17,CC(/C=N/n1cnnc1)=C\c1ccco1,-16.9
18,COc1ccc(NC(=O)C2CCN(S(=O)(=O)c3cccc4cccnc34)CC2)cc1OC,9.47
19,COc1ccc(N(C(=O)CNC(=O)c2ccco2)C(C(=O)NC2CCCC2)c2ccncc2)cc1 (centres unmarked),13.1
20,O=C(NCC(c1cccs1)N1CCOCC1)c1cc(-c2ccc(F)cc2)nc2ccccc12 (centres unmarked),-55.9
